Bioassay records from PubChem.
TROY NFkB inh = blocks TROY-dependent signaling in reporter cells; Q293 LMP1-TROYcd NF-kB luciferase reporter, 4 h; inhibition, % at 10 µM; hit rate 0.98% among 360,000;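 active = compounds whose plate-normalised and pattern-corrected inhibition of the luciferase reporter signal at the single screening dose is 50% or more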
EWS-Fli inh = blocks EWS/Fli oncoprotein-driven transcription | A673 NR0B1-luciferase reporter, viability-normalised | inhibition, % at 12.6 µM | hit rate 0.67% among 350,000 | AID 651661;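 active = mean inhibition of at least 50% after viability correction, with every replicate also passing that limit; inconclusive = mean reaches 50% but only one of two replicates passes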;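 also: firefly luciferase signal divided by Alamar Blue viability fluorescence both relative to DMSO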
LGR2 antag = blocks bursicon-induced cAMP signaling via Drosophila LGR2; HEK293 LGR2, CRE-luciferase, bursicon-stimulated, 4 h; inhibition, % at 9.99 µM; hit rate 0.35% among 380,000;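 active = drop in luminescence signal, shown as inhibition above about 50% in the replicate tests, limit read from the data, passing the limit was not always enough; inconclusive = probably only some replicates passing the limit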;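 also: agonist challenge used bursicon conditioned medium at about half maximal strength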
TWEAK Fn14 block = inhibitors of TWEAK-Fn14 interaction signaling; inhibition, % at 10 µM; hit rate 2% among 360,000; TWEAK-stimulated Fn14 reporter cells, luciferase luminescence, 8 h; in the data active = inhibition above about 50%
EBV LMP1 NFkB = reduces LMP1-driven NF-kappaB luciferase signal; LMP1-induced NF-kappaB luciferase reporter cells, luminescence; inhibition, % at 12.5 µM; hit rate 0.69% among 350,000; in the data active = inhibition above about 41%; inconclusive = no clear call, values can overlap the other calls;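 also: 0% = neutral control wells and 100% = reference inhibitor control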
* hit, by the source's call; ? = inconclusive; . = not tested or not shown. Hits are enriched below; roughly 2.6% of the tested compounds scored in any of these assays.

SMILES	TROY NFkB inh	EWS-Fli inh	LGR2 antag	TWEAK Fn14 block	EBV LMP1 NFkB
CCNC(=O)Nc1ccc2c(c1)C(=O)N(C)[C@@H]1CC[C@@H](CC(=O)NCc3ccccc3F)O[C@@H]1CO2	.	-1.4	17.2	.	.
N#Cc1c([N+](=O)[O-])cc([N+](=O)[O-])cc1S(=O)(=O)Cc1ccccc1	51.6*	?	6.5	42.9	27.7
C=CC[n+]1ccc(/C=C2\C=Cc3cc(C)ccc3N2CC)c2ccccc21	50.2*	.	.	17.7	56.5*
Cc1nn(-c2ccccc2)c(C)c1NC(=O)COc1ccc(Br)cc1Cl	45.8	.	-21.4	78.2*	1.9
CCOc1cc(/C=C2\C(=N)N3N=C(S(=O)(=O)CC)SC3=NC2=O)ccc1OC(=O)c1ccco1	-7.3	4.1	-9.8	1.7	-4.1
COc1cccc(NC(=O)N2CC(=O)N3[C@H](CO)[C@@H](c4ccc(C5=CCCC5)cc4)[C@@H]3C2)c1	.	0.3	-1.5	.	.
COc1ccccc1-c1nnc2sc(-c3ccc(N(C)C)cc3)nn12	23.8	60.4*	-5.9	23.0	0.4
CCOC(=O)c1sc(N(Cc2ccccc2)C(=O)COC(=O)c2ccc(O)cc2)nc1C	37.0	.	44.7	71.2*	53.2*
Cc1onc(C(=O)N2CCC(Cc3ccccc3)CC2)c1[N+](=O)[O-]	6.7	59.2*	3.3	-26.2	17.2
Cc1nn(-c2ccccc2)c(Cl)c1C(=O)N1CCN(c2ncnc3c2cnn3-c2ccccc2)CC1	84.8*	.	.	105.8*	52.9*
CCn1nnnc1SCC(=O)N1c2ccccc2Sc2ccccc21	34.7	.	.	63.2*	9.3
Cc1cc(C)c(C#N)c(SCc2cn3ccccc3n2)n1	53.6*	8.9	-42.2	40.7	17.1
COc1cc(/C=C2\COC/C(=C\c3ccc(O)c(OC)c3)C2=O)ccc1O	48.7	77.1*	.	-12.0	23.6
COc1cc(N=Nc2ccc(Br)cc2)cc(C=O)c1O	46.8	1.1	-1.4	86.7*	7.7
C[C@@H]1CCCCO[C@@H](CN(C)Cc2ccc3c(c2)OCO3)[C@@H](C)CN([C@@H](C)CO)C(=O)c2cc(NS(C)(=O)=O)ccc2O1	.	3.5	-14.6	.	.
Cc1ccc(C)c(S(=O)(=O)Nc2ccc(O)c3ccccc23)c1	41.5	-1.5	5.8	84.6*	9.8
Cc1ccc2c(c1)[C@H]1[C@H](CO2)[C@H](c2ccccc2)[C@]2(C)C(=O)Nc3ccccc3C(=O)N12	2.9	56.6*	37.2	13.0	19.7
COc1ccc(NC(=O)Nc2ccc3c(c2)C(=O)N([C@@H](C)CO)C[C@H](C)[C@H](CN(C)Cc2ccc4c(c2)OCO4)O3)cc1	.	-5.8	15.8	.	.
O=C(COc1cccc(Cl)c1)Nc1nc(-c2ccc(S(=O)(=O)N3CCOCC3)cc2)cs1	38.4	.	.	56.5*	36.0
Cc1cc(C2=NNC(=NC3CCCCC3)SC2)c(C)n1-c1c(C)n(C)n(-c2ccccc2)c1=O	4.0	8.1	.	-12.6	-10.3
O=C(Cn1ncc(Cl)c(Cl)c1=O)N1CCN(S(=O)(=O)c2ccc3ccccc3c2)CC1	66.9*	.	8.3	96.7*	13.6
O=C(CNc1ccccc1F)Nc1cc(S(=O)(=O)N2CCCCC2)ccc1Cl	17.6	15.7	13.3	-9.2	3.6
CC(=O)OCC1OC(Nc2cccc(C)c2)C(OC(C)=O)C(OC(C)=O)C1OC(C)=O (stereo not drawn)	-8.2	.	3.0	6.8	53.1*
Cc1ccc2c(Cl)c(C(=O)Nc3cc(C)on3)sc2c1	-49.3	.	.	4.0	-43.5
O=C1/C(=C/c2ccccc2)CCc2ccc(Cl)nc21	20.8	-4.7	70.1*	72.3*	5.8
SMILES	TROY NFkB inh	EWS-Fli inh	LGR2 antag	TWEAK Fn14 block	EBV LMP1 NFkB
Cc1cc(F)ccc1-c1cc(C(=O)NCc2cc(C(F)(F)F)cc(C(F)(F)F)c2)[nH]n1	30.1	-6.0	-9.8	-53.1	.
COc1ccc(NC(=O)N(C)C[C@@H]2Oc3ccc(NC(=O)C4CC4)cc3C(=O)N([C@H](C)CO)C[C@H]2C)cc1	.	-6.4	-17.6	.	.
N#Cc1c(N)nc(Sc2ccc(Cl)cc2)c(C#N)c1-c1ccccc1Cl	48.0	18.5	32.1	58.1*	8.6
COc1cc2ccccc2cc1C(=O)N/N=C/c1cccs1	-16.5	58.5*	-16.2	-26.2	23.7
CCOc1ccc(C(=O)SC2=NCCS2)cc1	36.2	.	.	63.1*	1.7
CCOc1cc(/C=N/Nc2cccc(C(=O)O)c2)ccc1OC(=O)c1ccccc1	-49.5	-48.0	63.7*	7.9	59.4*
CCCC(=O)N1CCC2(CC1)CN(C(=O)Nc1ccc(F)cc1)[C@@H](CO)c1c2c2ccc(OC)cc2n1C	.	-0.5	10.9	.	.
Cc1cc(Nc2ccc(C)c(C)c2)c2ccccc2n1	-11.7	13.6	13.8	-24.8	9.6
COc1ccc2c3c([nH]c2c1)[C@H](CO)N(C(=O)C1CC1)CC31CCN(C(=O)NC(C)C)CC1	.	0.3	-14.7	.	.
COc1ccc(S(=O)(=O)N2c3ccccc3OCC2C)cc1 (stereo not drawn)	26.1	73.7*	-1.9	8.6	9.1
O=C(Nc1nc2cc3c(cc2s1)OCO3)C1=COCCO1	69.9*	80.3*	.	101.2*	73.4*
O=C1/C(=C/c2ccc(N3CCOCC3)o2)SC(=Nc2ccccc2)N1CCc1c[nH]c2ccccc12	17.4	.	.	90.5*	15.5
COc1ccc(S(=O)(=O)N(C)C[C@@H]2OCCCC[C@H](C)Oc3ccc(NC(=O)c4ccccc4)cc3C(=O)N([C@H](C)CO)C[C@@H]2C)cc1	.	12.7	27.7	.	.
C[C@H](CO)N1C[C@H](C)[C@H](CN(C)S(=O)(=O)c2ccc(F)cc2)Oc2ccc(NC(=O)CCN3CCOCC3)cc2CC1=O	.	3.2	-8.4	.	.
CC(C)(C)OC(=O)NCCCCCNC(=O)c1[nH]cnc1C(=O)Nc1cc(Br)ccc1F	22.2	17.6	17.2	76.3*	15.1
S=C(Nc1ccc(Cl)cc1)c1nc2ccccc2s1	-44.5	.	.	0.7	-16.2
CN(Cc1ccccc1)C1=CC(=[N+]2CCCCC2)CC(C)(C)C1	43.0	22.7	17.1	35.5	43.7*
CC(=O)c1cccc(N(C(=O)c2ccco2)C(C(=O)NC2CCCC2)c2cccs2)c1 (stereo not drawn)	12.3	9.5	4.8	12.3	-1.7
CCOC(=O)c1ccc(CC(=O)c2ccc(O)cc2O)o1	27.7	.	.	14.0	50.6*
COC(=O)c1cccc(-c2ccc(C(c3c(C)[nH][nH]c3=O)c3c(C)[nH][nH]c3=O)o2)c1	82.3*	-14.1	-2.2	7.7	17.4
O=C(c1cccc(F)c1)N1CC2(C1)[C@H](c1ccccc1)[C@H](CO)N2C(=O)C1CCC1	.	-0.6	-1.3	.	.
COc1ccc(C(=O)CN2C(=O)c3ccccc3S2(=O)=O)cc1Br	35.2	.	36.8	62.3*	15.2
O=C(COc1ccc(Br)cc1Br)NN1C(=O)c2ccccc2C1=O	-14.5	5.9	23.3	19.3	.
COc1ccc(OC)c(NC(=O)CSc2nc3ccccc3c(=O)n2CCNC(C)=O)c1	-16.2	.	.	75.9*	0.6
CCC(=O)N(C)C[C@H]1Oc2ncc(C#Cc3ccccc3OC)cc2C(=O)N([C@@H](C)CO)C[C@H]1C	.	1.2	7.6	.	.
COC(=O)/C(C#N)=C/c1ccc(OC(=O)c2ccccn2)cc1	-18.2	51.6*	6.5	-2.9	-7.2
c1ccc(Cn2ncc3c(N4CCCCC4)ncnc32)cc1	17.8	.	.	16.6	-4.9
Cc1nn(CC(=O)Nc2ccc3c(c2)OCO3)c(C)c1Cl	-18.5	-28.0	11.6	-15.1	-7.3
